BAZ2B inh = BAZ2B (human) inhibition | Q9UIF8 | AlphaScreen BAZ2B-H3K14Ac peptide displacement | Potency, µM (series often up to 114 µM), for the others: at the top dose activity change, negative = inhibition, most hits filed as inhibitors | 360,000 tested, 4.4% active; also: % is scaled to controls: 0 for no effect and ±100 for the full control effect; nearly all actives have a fitted effect of over 60% in size
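Complex of BAZ2B and biotin-H3K14Ac (50 nM apiece) forms over 30 min at RT, then faces library compounds up to 110 uM for another 30 min; AlphaScreen beads added, 20 min dark incubation, luminescence read.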
TDP1 block = inhibitors of human tyrosyl-DNA phosphodiesterase TDP1; recombinant TDP1, AlphaScreen DNA substrate cleavage; Potency, µM (highest dose often 130 µM), for inactives: at the top dose activity change, negative = inhibition, actives largely listed as inhibitors; 350,000 tested, 0.28% active; Q9NUW8; also: % is scaled to controls: 0 for no effect and ±100 for the full control effect; nearly all actives have a fitted effect of over 40% in size
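Enzyme-compound mixtures sat 15 min at room temperature, followed by a 5 min reaction with 15 nM final substrate and 10 min with AlphaScreen beads. Recombinant human Tdp1 was used at 1 nM final.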
HP1b chromo inh = HP1-beta chromodomain-methylated histone interaction inhibition; AlphaScreen HP1-beta / biotin-H3K9me3 peptide binding; Potency, µM (doses to about 114 µM), for inactives: at the highest dose activity change, negative = inhibition, usual class: inhibitors; 390,000 tested, 0.56% active; AID 540317; also: nearly all actives have a fitted effect of over 70% in size
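Compound inhibition of the preformed complex between 50 nM HP1-beta and 50 nM biotinylated H3K9me3 peptide was read by AlphaScreen. Buffer was PBS pH 7.4 with 0.01% Tween-20. Incubations ran 30 min at room temperature, with 10 ug/mL donor/acceptor beads.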
JMJD2A Tudor = JMJD2A Tudor domain (human) inhibition. O75164. AlphaScreen JMJD2A-Tudor / H3K4me3 peptide binding. Potency, µM (top dose mostly 114 µM), for the others: at the top dose activity change, negative = inhibition, actives largely listed as inhibitors. 390,000 tested, 4.4% active. AID 504339; also: % is scaled to controls: 0 for no effect and ±100 for the full control effect; nearly all actives have a fitted effect of over 50% in size
Target sequence (O75164 whole entry, looked up, the tested form may be a part): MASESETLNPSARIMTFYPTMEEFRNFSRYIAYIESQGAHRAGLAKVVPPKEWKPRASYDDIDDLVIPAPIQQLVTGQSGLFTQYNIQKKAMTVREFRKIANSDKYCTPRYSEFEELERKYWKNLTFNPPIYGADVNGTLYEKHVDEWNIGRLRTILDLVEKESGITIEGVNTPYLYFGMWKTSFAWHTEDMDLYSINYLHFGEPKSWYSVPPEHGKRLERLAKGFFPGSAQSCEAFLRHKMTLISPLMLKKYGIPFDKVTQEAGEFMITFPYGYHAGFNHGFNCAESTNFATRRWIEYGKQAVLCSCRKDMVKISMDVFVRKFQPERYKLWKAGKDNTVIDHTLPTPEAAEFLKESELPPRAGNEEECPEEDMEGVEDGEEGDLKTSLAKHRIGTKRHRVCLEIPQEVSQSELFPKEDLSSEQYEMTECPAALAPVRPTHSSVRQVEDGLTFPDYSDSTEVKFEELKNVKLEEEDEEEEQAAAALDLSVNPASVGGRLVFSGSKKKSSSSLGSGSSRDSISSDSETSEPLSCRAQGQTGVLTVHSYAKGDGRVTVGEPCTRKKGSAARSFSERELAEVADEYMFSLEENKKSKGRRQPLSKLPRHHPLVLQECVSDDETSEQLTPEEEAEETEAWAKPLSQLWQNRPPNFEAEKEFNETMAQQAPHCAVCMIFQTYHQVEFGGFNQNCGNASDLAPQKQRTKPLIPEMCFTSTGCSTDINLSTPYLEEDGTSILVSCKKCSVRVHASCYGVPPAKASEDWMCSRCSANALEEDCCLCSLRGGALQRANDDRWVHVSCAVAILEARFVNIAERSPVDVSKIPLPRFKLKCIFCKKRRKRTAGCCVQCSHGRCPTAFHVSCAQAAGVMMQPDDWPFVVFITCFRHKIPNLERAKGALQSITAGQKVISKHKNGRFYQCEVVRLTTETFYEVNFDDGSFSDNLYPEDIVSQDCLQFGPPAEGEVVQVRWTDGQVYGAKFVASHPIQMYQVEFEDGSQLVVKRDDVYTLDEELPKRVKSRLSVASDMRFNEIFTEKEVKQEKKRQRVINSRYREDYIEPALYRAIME
Sfp inh = blocks B. subtilis Sfp PPTase activity; Q9F4F7; Biochemical Sfp PPTase activity, qHTS; 310,000 tested, 3.5% active; AID 1490; Potency, µM, without a hit: largest response in the series, negative = inhibition, most hits filed as inhibitors;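 also: the enzyme is Sfp with the accession as filed and its product quenches rhodamine fluorescence; 0% = enzyme reaction without inhibitor and -100% = no enzyme wells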
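After 15 min at room temperature with compound, 15 nM Sfp received 5 uM rhodamine-CoA plus 12.5 uM BHQ-2-ybbR (50 mM Hepes pH 7.6, 10 mM MgCl2). Rate came from the fluorescence difference over 30 min, ex 525/em 598 nm.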
G9a inh = inhibitors of human histone lysine methyltransferase G9a; G9a H3K9 monomethylation, AlphaScreen, 2 h; 350,000 tested, 8.8% active; Potency, µM (top dose mostly 102 µM), inactives show at the top dose activity, negative = inhibition, usual class: inhibitors; also: % is scaled to controls: 0 for no effect and ±100 for the full control effect; nearly all actives have a fitted effect of over 75% in size
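AlphaScreen read-out: biotin-H3K9 peptide (500 nM) methylation by 20 nM enzyme with 20 uM SAM, 2 h at room temperature after 15 min compound preincubation; anti-monomethyl H3K9 antibody plus donor/acceptor beads, 10 min dark.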
* hit, by the source's call; ? = inconclusive; / = not tested or not shown; [ ] = dose if it differs, or a comment. Compounds with a hit are over-represented: about 12% of the library has one in this group of screens. Calls follow the shape of the dose curve; as a rule, active = well fitted curve in the direction sought with a large enough effect; inconclusive = small, poorly fitted or top-dose-only effect, or another doubt; inactive = no such curve, though single readings can be large; an effect the other way counts as inactive or inconclusive. Potency is read from the fitted curve at half-maximal effect.

SMILES | BAZ2B inh | TDP1 block | HP1b chromo inh | JMJD2A Tudor | Sfp inh | G9a inh
Cc1ccccc1Oc1ccc2c(c1)[C@@H]1C[C@H](N(C)C(=O)Nc3cc(Cl)cc(Cl)c3)[C@H]([C@H](C)O)C(=O)N1CC2 | / | / | 16.4% | ? | / | /
CN(c1ccccc1C(=O)Nc1ccc(F)c(Cl)c1)S(C)(=O)=O | -11.8% | -4.8% | 7.5% | -14.8% | 18.8% | 7.8%
O=[N+]([O-])c1ccccc1/C=C/C=N/n1c(-c2ccccc2)n[nH]c1=S | ? | 7.9% | ? | 56.2µM* | -17.7% | 3.16µM*
CCOC(=O)c1ccc(NC(=O)CC2OCCN(CC)C2=O)cc1 (centres undefined) | -16.1% | -2.2% | 29.4% | -25.2% | -6.9% | ?
Cc1ccc(N(CCC#N)C(=O)COC(=O)C2CCN(S(=O)(=O)c3ccc(C)c(C)c3)CC2)cc1 | -32.3% | 0.4% | 33.7% | -2.7% | / | 44.7µM*
COC(=O)c1c(C)[nH]c(C)c1-c1ccccc1Cl | ? | -1.0% | -20.7% | ? | -1.3% | -18.0%[2.33 µM]
Cc1nc2cnc(N3CCOCC3)nc2n(CCC#N)c1=O | / | / | / | / | 22.7% | 9.8%[12.7 µM]
COC(=O)[C@@H]1Cc2c([nH]c3ccccc23)C2CCC(=O)N21 (some centres undefined) | -15.6% | / | -31.7% | -21.4% | 17.3% | ?
CCOC(=O)c1c(C)[nH]c(C(=O)OCC(=O)N(CC(C)C)c2c(N)n(Cc3ccccc3)c(=O)[nH]c2=O)c1C | 1.3% | / | 31.6% | -21.2% | / | 15.8µM*
CCOC(=O)c1cc2c(ccn2C)n1CC(=O)N(C)C | -13.1% | 2.6% | 37.0% | -15.5% | -8.3% | /
Cc1ccc(C(C2C(=O)CC(C)(C)CC2=O)C2C(=O)CC(C)(C)CC2=O)s1 | ? | -13.9% | 13.9% | -32.5% | 50.1µM* | 44.7µM*
Cn1nc(C(=O)Nc2ccc3c(c2)OCCO3)cc1C(=O)O | ? | 5.1% | 36.0% | -11.3%[11.4 µM] | 10.1% | /
CC(=O)/C(=N\Nc1ccccc1)Sc1nncn1C | ? | / | 17.5% | 20µM* | 20µM* | 3.98µM*
CC(C)(C)OC(=O)CNC(=O)c1nc[nH]c1C(=O)N1CCN(C(=O)OC(C)(C)C)CC1 | -7.3% | / | 24.4% | -2.8% | 13.3% | 79.4µM*
O=C(NC(=S)NC(=O)c1ccccc1F)c1ccccc1F | -38.4% | 1.1% | 27.6% | -0.3% | 50.1µM* | 10µM*
COc1ccccc1N(Cc1ccccc1)S(=O)(=O)c1cccc(C(=O)NCC2CCCO2)c1 (centres undefined) | 1.0% | 0.1% | 19.4% | -23.5% | / | ?
CCN(CC)CCCN1C(=O)c2oc3ccccc3c(=O)c2C1c1cccnc1 (centres undefined) | -1.3% | -7.4% | 14.5% | ? | 13.1% | 50.1µM*
COc1ccc(/C=C/C(=O)Nc2ccc(C(N)=O)cc2)cc1OC | -11.8% | -1.3% | 32.4% | 2.1% | 21.5% | -2.9%
O=C(O)COc1ccc(/C=N/n2c(COc3ccccc3)nc3ccccc3c2=O)cc1 | 7.5% | 2.7% | 23.2% | -12.8% | 25.9% | ?
CN(C)c1ccc(C(=S)N2CCN(c3ccc([N+](=O)[O-])cc3)CC2)cc1 | 6.9% | -2.6% | ? | ? | 3.55µM* | 2.24µM*
Cc1ccc(OCCCCn2cnc3ccccc32)cc1 | 0.8% | 6.9% | 31.5% | -6.2% | 39.8µM* | ?
COc1ccc(NC(=O)C2CCCN(S(C)(=O)=O)C2)c(OC)c1 (centres undefined) | 0.1% | / | 56.1% | -14.5% | 9.7% | 28.0%
CN(C)S(=O)(=O)c1cccc(NC(=S)N/N=C/c2ccc(O)c(O)c2O)c1 | 4.47µM* | / | ? | 20µM* | 3.16µM* | 3.16µM*
O=C1/C(=C/c2ccccc2[N+](=O)[O-])COc2ccccc21 | ? | 2.6% | -20.2% | ? | 0.8% | ?
Cc1ccc(S(=O)(=O)N[C@H](C(=O)N2CCC(C(=O)N[C@H](C(=O)O)c3ccccc3)CC2)C(C)C)cc1 | -2.1% | / | 43.1% | -4.8% | 11.8% | -9.5%[12.7 µM]
SMILES | BAZ2B inh | TDP1 block | HP1b chromo inh | JMJD2A Tudor | Sfp inh | G9a inh
O=C(CSc1ccccn1)N/N=C/c1cc([N+](=O)[O-])ccc1O | 44.7µM* | 8.8% | 59.1% | ? | 17.3% | -4.3%[12.7 µM]
Cc1ccc2nc3ccc(N4CCCC4)nn3c(=O)c2c1 | -0.8% | 0.0% | 44.4% | 3.2% | 27.9% | 9.7%[59 µM]
O=C(Nc1ccncc1)c1c(Cl)cccc1Cl | -6.8% | / | 13.2% | 4.6% | 11.9% | 10.0%
CC(=O)c1ccc(NC(=S)Nc2ccc3cn[nH]c3c2)cc1 | -11.8% | 2.6% | -3.9% | -31.1%[57.1 µM] | 31.6µM* | 44.7µM*
COc1cccc(N2CCN(c3ccc4nnc(CCC(=O)Nc5ccc(F)cc5)n4n3)CC2)c1 | -26.7% | 5.4% | 13.6% | -9.7% | 11.5% | 55.9%
Cn1c(=O)c2ccccc2n2c(=S)[nH]nc12 | -9.5% | 4.6% | 79.4µM* | 3.16µM* | 50.1µM* | 6.31µM*
CCN1CCOC(CC(=O)Nc2cccc([N+](=O)[O-])c2)C1=O (centres undefined) | -29.5% | / | 16.1% | -1.8% | ? | 7.94µM*
COC(=O)c1ccc(-c2ccco2)n1Cc1nc(-c2ccc(OC)c(OC)c2)oc1C | ? | 11.4% | -22.0% | -35.5% | 20µM* | ?
COc1cc2c3cc1Oc1c(OC)c(OC)cc4c1[C@@H](Cc1ccc(O)c(c1)Oc1ccc(cc1)C[C@@H]3N(C)CC2)N(C)CC4 | / | 9.5% | / | / | 11.7% | /
COC(=O)c1sc2cc(C(F)(F)F)cnc2c1-c1cccnc1 | 12.4% | 2.8% | 3.2% | -9.0% | -0.1% | 15.6%[59 µM]
CCCn1c(=O)c2ccccc2n2c(SCC(=O)c3ccccc3)nnc12 | -27.7% | 7.1% | 11.1% | 25.1µM* | 1.7% | ?
CCC(c1nnnn1Cc1cccs1)N1CCN(C(=O)c2ccco2)CC1 (centres undefined) | -12.4% | 1.2% | 45.8% | -1.4% | 13.7% | 2.3%[12.7 µM]
O=C(Nc1ccccc1Sc1ccccc1)c1cnn2c1NC(=C1CC1)C=C2C(F)F | / | / | 32.9% | / | / | /
COc1ccc2[nH]c3c(C)c4ccncc4c(C)c3c2c1 | ? | 5.7% | 15.6% | -31.3% | 15.8µM* | 39.8µM*
CCCn1c(=O)c2ccccc2n2c(=S)[nH]nc12 | -5.2% | / | 26.6% | 1.41µM* | 79.4µM* | 3.55µM*
O=C(CNC(=O)c1ccco1)OCC(=O)c1ccc2c(c1)CCCC2 | -2.7%[57.1 µM] | 3.0% | 0.7% | -24.8% | 7.0% | 50.1µM*
O=C(O)C1Cc2c([nH]c3ccccc23)C(c2ccccc2)N1 (centres undefined) | / | 4.8%[21 µM] | / | / | 3.9% | /
COc1ccc(C(=O)/C=C2/C(=O)Nc3ccccc32)cc1 | -4.9% | / | 40.3% | -16.0% | -0.7% | -12.3%

Compound activity (PubChem)
